Screening results from PubChem.
D1 antag – human D1 dopamine receptor antagonism; P21728; HEK293 TREx D1 cells, calcium flux, dopamine EC80; active compounds read low; activity change, negative = inhibition, % at 10 µM; 3.2% of 360,000 active; in the data active means activity change below about -30%
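Allosteric or orthosteric antagonism assessed as attenuation of the calcium response to EC80 dopamine, added 180 s after compound, in induced HEK293 Trex D1 cells loaded with no-wash calcium dye.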
TRHR ag – activates the human TRH receptor; P34981; activation, % at 2 µM; 0.18% of 360,000 active; TRHR cells, calcium flux fluo-8, FDSS agonist mode
Target sequence (P34981 whole entry, looked up): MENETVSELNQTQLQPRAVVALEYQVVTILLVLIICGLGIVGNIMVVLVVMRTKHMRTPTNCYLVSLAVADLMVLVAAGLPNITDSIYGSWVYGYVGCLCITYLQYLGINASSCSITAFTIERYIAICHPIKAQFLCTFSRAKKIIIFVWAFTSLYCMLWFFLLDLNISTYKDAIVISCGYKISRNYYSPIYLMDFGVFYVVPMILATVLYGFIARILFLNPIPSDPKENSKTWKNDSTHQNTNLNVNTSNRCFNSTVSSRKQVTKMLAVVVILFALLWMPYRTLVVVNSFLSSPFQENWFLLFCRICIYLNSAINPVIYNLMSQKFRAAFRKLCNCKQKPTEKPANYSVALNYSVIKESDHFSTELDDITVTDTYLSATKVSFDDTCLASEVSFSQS
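In this calcium-flux screen, cells bearing human TRHR are dye-loaded with fluo-8, baselined for 10 cycles, then exposed to library compounds; positive kinetic calcium responses during the agonist phase mark hits, with TRH as control.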
D1 PAM – human D1 dopamine receptor positive modulation | 0.036% of 360,000 active | potentiation, % at 10 µM | HEK293 TREx D1 cells, calcium flux, dopamine EC20 potentiation; in the data active means potentiation above about 30%
D1 agonist – human D1 receptor agonism. P21728. HEK293 T-REx D1 cells, calcium flux, agonist mode. activation, % at 2 µM. 1% of 360,000 active. AID 504660
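Tetracycline-induced HEK293 TREx D1 cells, force-coupled to calcium signalling, were dye-loaded with a no-wash calcium kit. Compound was pin-added after a 10 s baseline. Fluorescence was read kinetically at 1 cycle/s for 180 s, with calcium rises flagged as agonism.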
TRHR PAM – allosteric enhancers of human TRH receptor. AID 493056. TRHR cells, fluo-8 calcium fluorescence, EC20 TRH enhancement. enhancement, % at 2 µM. P34981. 0.66% of 360,000 active; in the data active means enhancement above about 30%
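Enhancer read-out: after compound pinning and an initial kinetic agonist-mode read, an EC20 of TRH (10 nM final) was injected and fluo-8 calcium signal (Ex 480/Em 530) followed at 1 s/cycle for 100 cycles in TRHR-expressing cells.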
Of the large screens only hits and unclear results are named; the others gave an inactive call. An excerpt weighted towards active compounds, which were near 4.6% of everything screened. Unless noted, no stated cut-off is given here; in the data, active means activation above about 30%; inactive means the rest.

CC1=CC(C)(C)Nc2ccc(C)cc21	none
CCOc1ccc(NC(=O)C2=NN(c3ccccc3)C(=O)CC2)cc1S(=O)(=O)N1CCCCC1	D1 antag -35
Cc1ccc(S(=O)(=O)N[C@@H](C)C(=O)OCC(=O)N2c3ccccc3NC(=O)C2(C)C)cc1	none
COc1ccc(C(=O)Nc2nnc(SCC(=O)Nc3ccc(NC(C)=O)cc3)s2)c(OC)c1	none
Cc1cc(NC(=O)Nc2cccc([N+](=O)[O-])c2)no1	none
O=C(Nc1ccc(Oc2cccnc2)cc1)C1CCN(Cc2ccc(F)cc2)CC1	D1 agonist 36
COc1ccccc1OS(=O)(=O)c1ccc(NC(C)=O)cc1	none
COc1ccc2[nH]cc(C(O)CN3CCN(c4ccccc4F)CC3)c2c1 (stereo unspecified)	D1 antag -61.6
Cc1ccc(S(=O)(=O)N(C)C)cc1NC(=S)NC(C)CCCC(C)C (stereo unspecified)	none
CC(=O)Nc1ccc(S(=O)(=O)N2CCC(C(=O)Nc3nccs3)CC2)cc1	D1 antag -39.1
COc1ccccc1CNC(=O)c1cc(S(=O)(=O)N2CCCCCC2)cn1C	none
COc1ccc(C(CC(=O)Nc2ccc(C(C)=O)cc2)N2Cc3ccccc3C2=O)cc1 (stereo unspecified)	none
Cc1ccc(C)c(NC2=C(Cl)C(=O)OC2OC(=O)c2ccco2)c1 (stereo unspecified)	none
COc1ccc(OCC(=O)Nc2ccccc2C(=O)OCc2cc(=O)n3nc(C)sc3n2)cc1	none
COc1ccc(-c2noc(C3CC(=O)N(c4ccc(C)c(F)c4)C3)n2)c(OC)c1 (stereo unspecified)	none
COc1ccc(-c2cc(C(=O)OC3CCOC3=O)c3ccccc3n2)cc1 (stereo unspecified)	D1 antag -32
Cc1cccc(C(=O)NC2CCN(C#N)CC2)c1	none
CCCCNC(=O)C1CCN(C(=O)N2CC(C)Oc3ccc(Cl)cc32)CC1 (stereo unspecified)	none
COc1ccc(OC)c(C(=O)CSc2nnc(Cc3cccs3)n2CCc2ccccc2)c1	D1 agonist 51
Cc1ccc(NC(=O)CCn2c(=O)c3cccn3c3ccccc32)c(Cl)c1	none
O=C(Nc1nnc(C(F)(F)F)s1)c1ccc(Br)s1	D1 antag -43, D1 agonist 37
O=C(COC(=O)C1CCC(=O)N1)Nc1cc(Cl)ccc1Cl (stereo unspecified)	D1 antag -80
CCN1CCOC(=O)C1CC(=O)Nc1ccc(C(C)=O)cc1 (stereo unspecified)	none
O=C(NCc1ccco1)c1c(F)c(F)c(F)c(C(=O)NCc2ccco2)c1F	D1 antag -33.2
O=C(CCC1N=C2c3ccccc3N=C(SCC(=O)Nc3ccccc3F)N2C1=O)NCc1cccs1 (stereo unspecified)	D1 antag -38
Cn1nc(C(F)(F)F)c(-c2cccc(C(F)(F)F)c2)c1NC(=O)c1ccco1	none
O=C(NCC(O)c1ccc([N+](=O)[O-])cc1)Nc1ccccc1 (stereo unspecified)	none
CC(C)(C)NC(=O)CSC(=Nc1cccc(F)c1)NC#N	D1 antag -40
CO[C@H]1C[C@@H]2CC[C@@H](C)[C@@](O)(O2)C(=O)C(=O)N2CCCC[C@H]2C(=O)O[C@H]([C@H](C)C[C@@H]2CC[C@@H](O)[C@H](OC)C2)CC(=O)[C@H](C)C=C(C)[C@@H](O)[C@@H](OC)C(=O)[C@H](C)C[C@H](C)C=CC=CC=C1C	none
Cc1cccn2c(=O)nc(SCC(=O)c3ccccc3)nc12	D1 antag -57.0
Cc1cc(CN2CCCCC2C(=O)Nc2ccc(Oc3cccnc3)cc2)oc1C (stereo unspecified)	D1 antag -33.0
O=[N+]([O-])c1ccc(S(=O)(=O)Nc2ccncc2)cc1	none
CC(C)(C)OC(=O)Cc1nnc(-c2cc3ccccc3[nH]2)o1	none
CCC(=O)N1CCc2cc(Br)cc(S(=O)(=O)N3CCCC(C(=O)NCc4cccc(OC)c4)C3)c21 (stereo unspecified)	D1 antag -31
CC(NC(=O)c1ccccc1Cl)C(=O)Nc1ccc2c(c1)OCO2 (stereo unspecified)	D1 antag -83
COc1ccccc1S(=O)(=O)Cc1ccc(C(=O)NCC2CCCO2)o1 (stereo unspecified)	D1 antag -35.8
CC(=O)Nc1ccc(OCC(O)CN2CCN(S(=O)(=O)c3ccc(NC(C)=O)cc3)CC2)cc1 (stereo unspecified)	D1 antag -33.8
C=C(C)Cn1c(=O)c2c(nc3n2CCN3c2cc(C)cc(C)c2)n(C)c1=O	none
CCN(CC(=O)Nc1ccc(NC(C)=O)cc1)C(=O)c1cccc(S(=O)(=O)N2c3ccccc3CC2C)c1 (stereo unspecified)	none
O=C(Oc1ccc2c(c1)O/C(=C\c1ccncc1)C2=O)c1ccccc1	D1 agonist 56.2
COc1ccc(C2C(C(=O)N3CCN(c4ccccc4F)CC3)c3ccccc3C(=O)N2C)cc1 (stereo unspecified)	D1 antag -83
O=C(Nc1cccc(C(=O)N2CCN(Cc3ccccc3)CC2)c1)c1ccccc1	D1 antag -39.0
CC(=O)c1ccc(NS(=O)(=O)c2ccc(C)cc2)cc1	none
Cc1cccc(NC(=O)COC(=O)Cc2c[nH]c3ccccc23)c1C	D1 antag -32
CCOc1c(Cl)cc(CNCC(C)C)cc1OC	none
COc1cc2c(C(=O)N3CCN(c4ccc(F)cc4)CC3)cn(CC(C)C)c(=O)c2cc1OC	none
Cc1ccc(CNC(=O)c2cnc3c(-c4ccc(F)cc4)c(C)nn3c2C)o1	D1 antag -42.8
Cc1cc(C)nc(CCNC(=O)c2cc(COc3ccc(F)cc3Cl)on2)n1	none
CCN(C(=O)c1ccc2c(=O)n3c(nc2c1)CCCCC3)c1cc(C)ccc1C	D1 antag -52.1
Cn1c(=O)c2c(nc(NCc3ccccc3)n2Cc2ccc(Cl)c(Cl)c2)n(C)c1=O	none
O=C(Nc1ccc(F)cc1)c1nc(S(=O)(=O)Cc2ccccc2)ncc1Cl	D1 antag -50.9
CCO/N=C(\C)c1c(O)cc(C(C)C)n(-c2ccccc2)c1=O	D1 antag -36
O=S(=O)(c1ccc(Cl)cc1)N1CCN(C2CCN(Cc3ccccc3)CC2)CC1	none
COc1cc(NC(=O)CCNS(=O)(=O)c2ccc3c(c2)CCN3C(=O)C2CC2)cc(OC)c1	TRHR PAM 46
CCC1OC23CCCCC2C(C#N)(C(=N)O3)C1(C#N)C#N (stereo unspecified)	none
CCOc1ccc(N2C(=O)/C(=C\c3ccc(OC)c(O)c3)S(=O)(=O)C2c2cccc([N+](=O)[O-])c2)cc1 (stereo unspecified)	D1 antag -73
CCN(CC)CC1C(=O)N(c2ccc(OC)cc2)C1c1ccccc1 (stereo unspecified)	D1 antag -39
Cc1c(C(=O)Nc2cccc(C(F)(F)F)c2)oc2ccc3c(c12)C(=O)CC(C)(C)O3	none
CC(=O)N1c2ccc(S(=O)(=O)N3CCC(C(=O)Nc4cccc(C(F)(F)F)c4)CC3)cc2CC1C (stereo unspecified)	D1 antag -33.8
CCOC(=O)c1cc2c(=O)n3ccccc3nc2n(CCCOC)c1=NC(=O)c1cc2ccccc2o1	none
O=C(CI)Nc1cccc2cccnc12	none
COC(=O)CNC(=O)C1CCC(CNS(=O)(=O)c2cccc3nsnc23)CC1 (stereo unspecified)	D1 antag -33.3
